Consider 29 molecules from PubChem BioAssay (NCI).

Common to all, as to test: NCI-60 one-dose screen, 48 h (100 = growth as untreated, 0 = no growth, -100 = all killed)
Common to all, as to details: 10 µM unless noted

The subject of experiment [1] is T-47D breast.
The subject of experiment [2] is BT-549 breast.
Experiment [3] has as its system MDA-MB-435 melanoma.
Experiment [4] has as its system SW-620 colon.
Experiment [5] relates to MCF7 breast.
The subject of experiment [6] is HCT-116 colon.
Experiment [7] has as its system HCC-2998 colon.
The test system of experiment [8] is KM12 colon.

Compounds without any hit were thinned out: in the full panel of roughly 83,000, 20% have a hit.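 Cells were grown in 96-well plates and exposed to the test compound at a single concentration for 48 hours; results are reported as percent growth, with values below 10 considered active.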 Unmarked numbers belong to inactive results. Calls of active or inactive are those of the source.

Regarding `CCCCCCNC(=O)Oc1ccc(/C(=C(\C)c2ccc(Cl)cc2)c2ccc(OCCN3CCCCC3)cc2)cc1`, the growth was 29.1% in experiment [1]; 64.4% in experiment [2]; 52.6% in experiment [3]; 7.33% (active) in experiment [4]; 7.75% (active) in experiment [5]; 6.05% (active) in experiment [6]. Also, the growth in experiment [7] was 62.9%; in experiment [8], 36.5%.

For `COc1cc(/C=C/c2ccccc2)cc(OC)c1`, the growth was 77.9% in experiment [1]; 101% in experiment [2]; 103% in experiment [3]; 100% in experiment [4]; 71.4% in experiment [5]; 92.4% in experiment [6]. The growth in experiment [7] was 102%; in experiment [8], 95.6%.

As to `NS(=O)(=O)c1ccc(-n2nc(C(=O)N/N=C\c3ccc(F)cc3)cc2-c2ccc(Br)cc2)cc1`, the growth was 69.7% in experiment [1]; 86.1% in experiment [2]; -1.32% (active) in experiment [3]; 62.8% in experiment [4]; 55.1% in experiment [5]; 82.8% in experiment [6]. Further, the growth is 86.9% in experiment [7] and 61.8% in experiment [8].

On to `CCCCCCCNC(=O)CCCNc1ncnc2c1ncn2-c1cccc(C(C)O)c1` (configuration not stated), for which the growth in experiment [1] was 74.1%; in experiment [2], 93.5%; in experiment [3], 97.5%; in experiment [4], 101%; in experiment [5], 86.6%; in experiment [6], 104%. The growth was 103% in experiment [7] and 95.6% in experiment [8].

As to `NCCNc1nc2ccccc2c2c(=O)c3cc(F)ccc3sc12`, the growth was 88.7% in experiment [1]; 92.5% in experiment [2]; 58.6% in experiment [3]; -29.1% (active) in experiment [4]; 52.6% in experiment [5]; 22% in experiment [6]. For the same molecule, the growth in experiment [7] is 4.32% (active); in experiment [8], 34.5%.

Turning to `COc1cccc2c(=O)c3c(sc12)c(N1CCNCC1)nc1ccccc13`, the growth in experiment [1] is 85.5%; in experiment [2] it was 97.6%; in experiment [3], 54.7%; in experiment [4], -39.2% (active); in experiment [5], 53.2%; in experiment [6] it was -52.4% (active). Besides, the results for the growth in experiment [7] and in experiment [8] were 11.1% and 46.3%, respectively.

For the molecule `Cc1nc(/N=C(\N)NC(=O)Nc2cccc(Cl)c2)sc1C`, the growth was 73.5% in experiment [1]; 71.7% in experiment [2]; -13.5% (active) in experiment [3]; 38.2% in experiment [4]; 35.9% in experiment [5]; 66.4% in experiment [6]. Further, the figures for the growth in experiment [7] and in experiment [8] were 78.2% and 41.6%, respectively.

Take `COc1ccc(-c2ncnc3c2ncn3CC#CCCl)cc1`: the growth in experiment [1] was 53.1%; in experiment [2], 50.1%; in experiment [3], 40.2%; in experiment [4], 48.9%; in experiment [5] it was 35.7%; in experiment [6], 52.5%. For the same molecule, the growth in experiment [7] is 84.8%; in experiment [8], 72.6%.

`CC/C=C\C[C@@H](O)C/C=C1/C(=O)C=C[C@H]1C/C=C\CCCC(=O)OC`: the growth in experiment [1] was 15.6%; in experiment [2], -6.09% (active); in experiment [3], 1.93% (active); in experiment [4], -15.9% (active); in experiment [5], 9.31% (active); in experiment [6], -47.1% (active). In addition, the values for the growth in experiment [7] and in experiment [8] were -88.1% (active) and -58.2% (active), respectively.

As for `Cc1ccc(S(=O)(=O)N/N=C/C2(c3ccccc3)CC2)cc1`, the growth is 101% in experiment [1]; 102% in experiment [2]; 104% in experiment [3]; 97.1% in experiment [4]; 88.6% in experiment [5]; 98.7% in experiment [6]. For the same molecule, the growth in experiment [7] is 111%; in experiment [8], 107%.

In the case of `COc1cc(CCCO)c(OC)c(OC)c1OC`, the growth in experiment [1] was 99.4%; in experiment [2], 107%; in experiment [3], 102%; in experiment [4], 105%; in experiment [5], 104%; in experiment [6] it was 106%. In addition, the growth in experiment [7] is 103%; in experiment [8], 105%.

Regarding `O=C(N/N=C/[C@@H](O)[C@H](O)[C@H](O)CO)c1ccc(NC(=O)c2cccnc2)cc1`, the growth was 96.1% in experiment [1]; 99% in experiment [2]; 104% in experiment [3]; 98.9% in experiment [4]; 92.6% in experiment [5]; 103% in experiment [6]. Also, the results for the growth in experiment [7] and in experiment [8] were 117% and 102%, respectively.

`O=C(O)CCC/C=C\C[C@H]1C=CC(=O)/C1=C/C[C@@H](O)CCc1cccc(C(F)(F)F)c1`: the growth was 21.4% in experiment [1]; 5.1% (active) in experiment [2]; -53.5% (active) in experiment [3]; -35.8% (active) in experiment [4]; 11% in experiment [5]; -66.4% (active) in experiment [6]. Further, the growth in experiment [7] is -84.4% (active); in experiment [8] it was -47% (active).

As to `CCN(CC)CCNc1nc2ccccc2c2c(=O)c3cc(Cl)ccc3sc12`, the growth in experiment [1] was 60.4%; in experiment [2], 94%; in experiment [3], 15.6%; in experiment [4] it was 17.2%; in experiment [5], 52.3%; in experiment [6], 20.5%. In addition, the growth in experiment [7] was 14.2%; in experiment [8], 26.5%.

Consider `CCc1ccc(Oc2c(-c3ccc(OCc4ccc(Cl)cc4)cc3O)nn(C)c2C(F)(F)F)cc1`, for which the growth in experiment [1] is -8.15% (active); in experiment [2], -12% (active); in experiment [3], 1.36% (active); in experiment [4] it was 7.28% (active); in experiment [5], 6.53% (active); in experiment [6], -62.4% (active). Also, the figures for the growth in experiment [7] and in experiment [8] were 12.8% and -5.25% (active), respectively.

`CCCCn1c(=O)c(-c2cc(-c3ccc(Cl)cc3)nc(-c3ccc(Cl)cc3)c2)cc2cc(Cl)ccc21`: the growth in experiment [1] was 103%; in experiment [2], 106%; in experiment [3], 103%; in experiment [4], 99.7%; in experiment [5], 98.4%; in experiment [6] it was 106%. For the same molecule, the growth in experiment [7] and in experiment [8] was 102% each time.

Turning to `O=c1ccc(N=Nc2ccc([N+](=O)[O-])cc2)ccc1O`, the growth in experiment [1] was 16.8%; in experiment [2], 97.3%; in experiment [3], 21.8%; in experiment [4], 15.4%; in experiment [5], 7.16% (active); in experiment [6] it was 32.3%. The growth in experiment [7] is 22.3%; in experiment [8], 16.7%.

For the molecule `Cc1nc(/N=C(\N)NC(=O)Nc2ccccc2Cl)sc1C`, the growth is 34.7% in experiment [1]; 69.3% in experiment [2]; -25.6% (active) in experiment [3]; 36.3% in experiment [4]; 23.6% in experiment [5]; 28.5% in experiment [6]. Besides, the growth in experiment [7] was 33.4%; in experiment [8] it was 40.3%.

On to `c1cc(-c2nnc(SSc3ncnc4nc[nH]c34)o2)ccn1`, for which the growth in experiment [1] is 42.3%; in experiment [2], 51.7%; in experiment [3], 16%; in experiment [4], 34.6%; in experiment [5], 23%; in experiment [6], 16.6%. Also, the growth in experiment [7] is 10.3%; in experiment [8], 45.8%.

`COc1ccc(/C=C(\C#N)n2nnc3c(F)cccc32)cc1`: the growth in experiment [1] was 16.1%; in experiment [2], 45.4%; in experiment [3], -78.4% (active); in experiment [4], 15.6%; in experiment [5], 18.8%; in experiment [6] it was 8.75% (active). Moreover, the growth is 1.33% (active) in experiment [7] and 7.96% (active) in experiment [8].

For `OC(c1ccccc1)C(NC(Cc1ccccc1)c1ccccc1)c1ccccc1` (configuration not stated), the growth in experiment [1] is 73.6%; in experiment [2], 91.4%; in experiment [3] it was 97.9%; in experiment [4] it was 90%; in experiment [5], 104%; in experiment [6], 77.1%. In addition, the growth in experiment [7] is 96.1%; in experiment [8] it was 89.1%.

On to `COc1ccc(C2=Nn3c(nnc3-c3cc(Cl)cc(Cl)c3Cl)SC2)cc1`, for which the growth was 68.6% in experiment [1]; -31.2% (active) in experiment [2]; -46.7% (active) in experiment [3]; 20.2% in experiment [4]; 7.11% (active) in experiment [5]; -27% (active) in experiment [6]. Moreover, the growth in experiment [7] was -57.9% (active); in experiment [8], 6.48% (active).

As for `CC(=O)CC(c1ccccc1)c1c(C)[nH]c2ccccc12` (configuration not stated), the growth in experiment [1] was 99.5%; in experiment [2], 112%; in experiment [3], 100%; in experiment [4] it was 92.1%; in experiment [5] it was 96.2%; in experiment [6] it was 89.6%. For the same molecule, the growth is 110% in experiment [7] and 100% in experiment [8].

`Nc1cc2c(cc1Br)-c1cc(Cl)ccc1C2=O`: the growth in experiment [1] is 91.7%; in experiment [2], 121%; in experiment [3], 117%; in experiment [4], 109%; in experiment [5] it was 57.9%; in experiment [6], 96.1%. Further, the growth in experiment [7] was 114%; in experiment [8] it was 98.6%.

Regarding `Cc1nn(-c2ccccc2)c(-n2ccnc2)c1/C=N/Nc1nc(-c2ccc(F)cc2)cs1`, the growth in experiment [1] is 31.1%; in experiment [2] it was 75.3%; in experiment [3] it was 85.2%; in experiment [4], 88.4%; in experiment [5], 72.3%; in experiment [6], 67.8%. In addition, the growth is 104% in experiment [7] and 90.4% in experiment [8].

On to `COc1ccc2c(c1)c(-c1nn3cc(-c4cccs4)nc3s1)cn2C`, for which the growth in experiment [1] is 43.6%; in experiment [2], 101%; in experiment [3], 87.6%; in experiment [4], 82.3%; in experiment [5], 60.4%; in experiment [6], 82.8%. In addition, the growth in experiment [7] is 98.9%; in experiment [8], 70.4%.

As to `C/C(=C(/c1ccccc1)c1ccc(N2C(=O)c3cccc4c(N5CCN(C)CC5)ccc(c34)C2=O)cc1)c1ccccc1`, the growth in experiment [1] was 65.3%; in experiment [2], 99.6%; in experiment [3], 88.2%; in experiment [4] it was 80.2%; in experiment [5], 59%; in experiment [6] it was 49.4%. The growth is 99.8% in experiment [7] and 79.8% in experiment [8].

In the case of `CC(=O)OC[C@H]1OC(Sc2sc(C(=O)c3ccc(Br)cc3)c(N)c2-c2nc3ccccc3s2)[C@H](OC(C)=O)[C@@H](OC(C)=O)[C@H]1OC(C)=O` (some centres not stated), the growth was 67.4% in experiment [1]; 90.2% in experiment [2]; 91.7% in experiment [3]; 104% in experiment [4]; 94.6% in experiment [5]; 91.3% in experiment [6]. For the same molecule, the results for the growth in experiment [7] and in experiment [8] were 98.8% and 95.7%, respectively.

As for `O=C1NC(=O)C(Cn2cnc3ccccc32)N1` (configuration not stated), the growth in experiment [1] was 106%; in experiment [2], 110%; in experiment [3], 100%; in experiment [4] it was 99.3%; in experiment [5] it was 92.1%; in experiment [6], 109%. Further, the results for the growth in experiment [7] and in experiment [8] were 103% and 102%, respectively.
